The results in this text go back to PubChem BioAssay.

A short description of assay [1]: antimalarial activity against Dd2 strain (AID 2302;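 active means growth inhibition above 50% at the single 2 µM test dose, taken to imply half-maximal potency below 2 µM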;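 further: 0% = DMSO untreated growth and 100% = chloroquine plus artemisinin killed control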). The note with it: P. falciparum Dd2 in RBCs, LDH growth readout, 72 h; at 2 µM; active compounds read high.
Assay [2] can be described thus: HepG2 cytotoxicity, primary screen, cytotoxicity control for P. falciparum antimalarial project, cell-based, ATP luminescence (AID 2303;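 active means inhibition above 50%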;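 further: 0% = DMSO wells and 100% = digitonin-killed cells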). The note with it: HepG2 viability, 24-48 h, at 10 µM, active compounds read high.
Assay [3] deals with L-lactate dehydrogenase (Plasmodium falciparum (isolate CDC / Honduras)) (UniProt Q27743). Put plainly: PfLDH activity inhibition – cell lysate, 3D7 strain, counter-screen for P. falciparum growth inhibition project (AID 2304).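 Further: 0% = vehicle and 100% = reference inhibitor.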 The note with it: P. falciparum 3D7 crude extract, LDH APAD/NBT absorbance; at 2 µM; active compounds read high. (In general: Counterscreens check selectivity or assay interference.)
L-lactate dehydrogenase (Plasmodium falciparum (isolate CDC / Honduras)), sequence (Q27743 whole entry, looked up): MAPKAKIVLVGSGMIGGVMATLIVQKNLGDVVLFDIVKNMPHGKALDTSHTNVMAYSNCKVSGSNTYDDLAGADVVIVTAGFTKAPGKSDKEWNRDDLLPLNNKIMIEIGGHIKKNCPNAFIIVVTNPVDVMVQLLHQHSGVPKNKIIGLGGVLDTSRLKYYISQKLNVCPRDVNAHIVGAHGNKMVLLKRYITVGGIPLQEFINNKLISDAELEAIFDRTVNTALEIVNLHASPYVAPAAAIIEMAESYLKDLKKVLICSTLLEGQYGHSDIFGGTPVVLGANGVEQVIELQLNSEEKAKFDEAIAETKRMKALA

Assay [4] is described as follows: inhibition of 3D7 malaria parasite growth – strain 3D7 (AID 2306).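 Further: 0% = DMSO wells and 100% = chloroquine plus artemisinin control wells.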 The conditions noted are these: P. falciparum 3D7 erythrocytic growth, LDH absorbance, 72 h; at 2 µM; active compounds read high.
Assay [5] has as its target Calcium-dependent protein kinase 1 (Plasmodium falciparum (isolate 3D7)) (UniProt P62344). Put plainly: PfCDPK1 kinase inhibitors, biochemical, TCAMS library (AID 1159585; cut-off not given, nearly all actives have IC50 up to about 0.98 µM;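 further: inhibitors leave more ATP so luminescence rises with inhibition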). The note with it: recombinant PfCDPK1, Kinase-Glo ATP depletion luminescence. In general terms: Kinase-Glo measures the ATP left after a reaction by luminescence.
The target of assay [6] is Plasmodium falciparum protein kinase 6 (PK6, PF3D7_1337100) (UniProt Q8IDW1). Nature of the assay: PfPK6 kinase inhibitors, biochemical, TCAMS library (AID 1159586). The note with it: recombinant PfPK6, Kinase-Glo ATP depletion luminescence.
Plasmodium falciparum protein kinase 6 (PK6, PF3D7_1337100), sequence (Q8IDW1 1-305): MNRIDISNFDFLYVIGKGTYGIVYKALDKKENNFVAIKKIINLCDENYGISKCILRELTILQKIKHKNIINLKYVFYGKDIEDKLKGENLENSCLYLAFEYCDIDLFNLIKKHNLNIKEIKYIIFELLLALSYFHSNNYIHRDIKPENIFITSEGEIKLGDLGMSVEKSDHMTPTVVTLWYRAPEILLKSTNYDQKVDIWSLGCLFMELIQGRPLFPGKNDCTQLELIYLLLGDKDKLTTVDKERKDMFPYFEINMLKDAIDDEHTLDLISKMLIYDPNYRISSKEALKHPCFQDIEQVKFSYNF
Assay [7] has as its target Protein kinase 7 (PK7), Plasmodium falciparum 3D7 (PF3D7_0213400) (UniProt Q7YTF7). Put plainly: inhibition of Plasmodium PK7 catalytic activity – biochemical, TCAMS antimalarial set, Kinase-Glo luminescence (AID 1159587). The conditions noted are these: recombinant PfPK7, Kinase-Glo ATP depletion luminescence.
Assay [8] deals with Calcium-dependent protein kinase 4 (Plasmodium falciparum (isolate 3D7)) (UniProt Q8IBS5). Nature of the assay: PfCDPK4 kinase inhibitors, biochemical, TCAMS library (AID 1159588; cut-off not given, nearly all actives have IC50 up to about 0.91 µM). The conditions noted are these: recombinant PfCDPK4, Kinase-Glo ATP depletion luminescence.
Calcium-dependent protein kinase 4 (Plasmodium falciparum (isolate 3D7)), sequence (Q8IBS5 whole entry, looked up): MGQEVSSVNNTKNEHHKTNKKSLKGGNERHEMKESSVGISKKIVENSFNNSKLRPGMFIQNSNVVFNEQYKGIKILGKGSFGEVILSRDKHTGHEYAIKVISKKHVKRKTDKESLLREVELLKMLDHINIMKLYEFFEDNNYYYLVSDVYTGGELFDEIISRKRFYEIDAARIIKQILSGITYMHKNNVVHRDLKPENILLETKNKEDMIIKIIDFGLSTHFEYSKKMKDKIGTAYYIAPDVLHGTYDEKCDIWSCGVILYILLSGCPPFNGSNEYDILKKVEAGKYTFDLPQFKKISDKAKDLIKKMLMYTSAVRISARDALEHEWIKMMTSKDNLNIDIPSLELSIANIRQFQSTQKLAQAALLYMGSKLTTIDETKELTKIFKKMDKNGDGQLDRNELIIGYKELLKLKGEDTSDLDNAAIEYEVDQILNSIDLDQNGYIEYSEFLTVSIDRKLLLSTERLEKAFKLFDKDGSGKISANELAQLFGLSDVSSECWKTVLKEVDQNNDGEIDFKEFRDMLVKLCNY

Structures are written as SMILES. Values without a mark were called inactive. For part of these data: Potency and affinity values are given separately. Active and inactive are the calls of the source. Unless noted, how the calls were made is not given here.

Protein kinase 7 (PK7), Plasmodium falciparum 3D7 (PF3D7_0213400), sequence (Q7YTF7 1-343): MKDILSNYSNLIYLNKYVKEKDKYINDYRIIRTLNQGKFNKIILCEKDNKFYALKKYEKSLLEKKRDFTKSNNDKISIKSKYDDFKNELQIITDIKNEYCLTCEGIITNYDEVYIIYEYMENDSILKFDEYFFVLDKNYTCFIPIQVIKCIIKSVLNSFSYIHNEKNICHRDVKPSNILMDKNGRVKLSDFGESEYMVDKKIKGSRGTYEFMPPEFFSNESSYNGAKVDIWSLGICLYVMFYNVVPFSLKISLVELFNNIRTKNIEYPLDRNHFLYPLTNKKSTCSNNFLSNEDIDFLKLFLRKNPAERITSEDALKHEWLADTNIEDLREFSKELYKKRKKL
Calcium-dependent protein kinase 1 (Plasmodium falciparum (isolate 3D7)), sequence (P62344 whole entry, looked up): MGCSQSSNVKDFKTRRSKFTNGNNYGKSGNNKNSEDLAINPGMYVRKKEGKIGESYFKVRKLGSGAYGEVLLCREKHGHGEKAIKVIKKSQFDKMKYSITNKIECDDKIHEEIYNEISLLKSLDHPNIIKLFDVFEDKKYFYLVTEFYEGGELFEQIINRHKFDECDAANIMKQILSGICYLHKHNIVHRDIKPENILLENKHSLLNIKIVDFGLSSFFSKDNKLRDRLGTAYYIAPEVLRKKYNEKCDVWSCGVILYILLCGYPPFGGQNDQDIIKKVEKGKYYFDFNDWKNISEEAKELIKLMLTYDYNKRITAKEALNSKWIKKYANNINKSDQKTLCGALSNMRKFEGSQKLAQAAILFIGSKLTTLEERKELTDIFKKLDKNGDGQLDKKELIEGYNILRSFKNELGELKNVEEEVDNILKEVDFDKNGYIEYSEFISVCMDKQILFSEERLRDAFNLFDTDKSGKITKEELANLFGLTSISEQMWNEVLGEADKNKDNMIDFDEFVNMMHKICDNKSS

The term inhibition denotes the change of the read-out against control, counted positive when it falls. As for `COC(=O)Nc1ccc(-c2ccc(C(=O)NC3CCN(C[C@H](O)c4ccnc5ccc(OC)cc45)CC3)cc2)c(C)c1`, the growth inhibition in assay [1] was 97% (active); in assay [4], 100% (active). The inhibition in assay [2] was 32%; in assay [3], -2%. In addition, the outcome in assay [5], in assay [6], in assay [7] and in assay [8] was inactive.
As to `O=C(Nc1ccc(Cl)cc1)Nc1cccc(-c2ccc(-c3nc4ccccc4[nH]3)cc2)c1`, the values for the growth inhibition in assay [1] and in assay [4] were 6% and 87% (active), respectively. Besides, the inhibition in assay [2] was 19%; in assay [3], -3%. The outcome in assay [5], in assay [6], in assay [7] and in assay [8] was inactive.
For `COc1cc(NC(=O)/C=C/c2cc(F)cc(F)c2F)cc(OCCN2CCN(CCN3CCOCC3)CC2)c1`, the growth inhibition in assay [1] was 94% (active); in assay [4], 102% (active). For the same compound, the results for the inhibition in assay [2] and in assay [3] were 21% and 0%, respectively. In addition, the result in assay [5], in assay [6], in assay [7] and in assay [8] was inactive.
Consider `NC(N)=NN=Cc1ccc2ccc3ccccc3c2c1`, for which the growth inhibition is 89% (active) in assay [1] and 101% (active) in assay [4]. Also, the inhibition was 34% in assay [2] and 5% in assay [3]. The outcome in assay [5], in assay [6], in assay [7] and in assay [8] was inactive.
Take `CC(C)CCN1CCCN(Cc2cccc(C(=O)Nc3ccc(C(C)(C)C)cc3)c2)CC1`: the growth inhibition is 1% in assay [1] and 85% (active) in assay [4]. In addition, the inhibition is 33% in assay [2] and -5% in assay [3]. For the same compound, the result in assay [5], in assay [6], in assay [7] and in assay [8] was inactive.
For the compound `COc1cc(C(=O)NC2CCN(Cc3ccccc3)CC2)ccc1-c1cc2cc(Cl)c(Cl)cc2[nH]1`, the growth inhibition was 101% (active) in assay [1] and 102% (active) in assay [4]. In addition, the results for the inhibition in assay [2] and in assay [3] were 33% and 5%, respectively. The outcome in assay [5], in assay [6], in assay [7] and in assay [8] was inactive.
`NC(=O)c1ccsc1NC(=O)CNC(c1ccc(F)cc1)c1cccs1` (centres undefined): the growth inhibition in assay [1] was 71% (active); in assay [4] it was 92% (active). The inhibition is 31% in assay [2] and -2% in assay [3]. Besides, the result in assay [5], in assay [6], in assay [7] and in assay [8] was inactive.
`COc1ccc(S(=O)(=O)NC2CCN(c3ccc(C(F)(F)F)cc3NC(=O)OCC(C)C)CC2)cc1`: the values for the growth inhibition in assay [1] and in assay [4] were 13% and 85% (active), respectively. For the same compound, the inhibition in assay [2] is 19%; in assay [3], 3%. The outcome in assay [5], in assay [6], in assay [7] and in assay [8] was inactive.
Turning to `Cc1ccccc1C1CCN(C2CCC(NC(=O)/C=C/c3cccc(F)c3F)CC2)CC1` (centres undefined), the growth inhibition was 45% in assay [1] and 89% (active) in assay [4]. In addition, the figures for the inhibition in assay [2] and in assay [3] were 57% (active) and -3%, respectively. Also, the result in assay [5], in assay [6], in assay [7] and in assay [8] was inactive.
Take `COc1cccc2c(NN=Cc3ccccc3F)ccnc12`: the growth inhibition in assay [1] was 37%; in assay [4] it was 96% (active). For the same compound, the values for the inhibition in assay [2] and in assay [3] were 6% and 1%, respectively. For the same compound, the result in assay [5], in assay [6], in assay [7] and in assay [8] was inactive.
As to `COc1ccc(C(=O)NCc2ccccc2-c2ccc(C(C)(C)C)cc2)cc1O`, the growth inhibition in assay [1] was 97% (active); in assay [4] it was 99% (active). Further, the inhibition was 10% in assay [2] and 1% in assay [3]. The result in assay [5], in assay [6], in assay [7] and in assay [8] was inactive.
Consider `CC(C)Nc1cc(C(=O)N[C@@H](Cc2ccccc2)[C@H](O)CNC2CCCCC2)cc(N2CCCCS2(=O)=O)c1`, for which the growth inhibition in assay [1] and in assay [4] was 98% (active) each time. For the same compound, the inhibition in assay [2] was 9%; in assay [3], 4%. Also, the result in assay [5], in assay [6], in assay [7] and in assay [8] was inactive.
On to `COc1ccc2nccc([C@@H](O)CN3CCC(NC(=O)Cc4cc5ccccc5s4)CC3)c2c1`, for which the values for the growth inhibition in assay [1] and in assay [4] were 42% and 92% (active), respectively. The inhibition in assay [2] is 16%; in assay [3] it was 7%. Further, the result in assay [5], in assay [6], in assay [7] and in assay [8] was inactive.
For `NC(=O)N1CCN(Cc2ccc(Br)cc2)CC1`, the growth inhibition in assay [1] was 0%; in assay [4], 96% (active). Also, the values for the inhibition in assay [2] and in assay [3] were 83% (active) and -5%, respectively. In addition, the outcome in assay [5], in assay [6], in assay [7] and in assay [8] was inactive.
As to `Cc1ccc(Cc2c(C)nc3nc(N)nc(N)c3c2C)cc1`, the growth inhibition was 1% in assay [1] and 93% (active) in assay [4]. The inhibition was 60% (active) in assay [2] and 5% in assay [3]. For the same compound, the outcome in assay [5], in assay [6], in assay [7] and in assay [8] was inactive.
`COc1cc(NC(=O)c2cc([N+](=O)[O-])ccc2NC(=O)CNC2CCCC(C)C2C)cc(OC)c1` (centres undefined): the growth inhibition in assay [1] was 80% (active); in assay [4], 97% (active). Besides, the inhibition in assay [2] is 21%; in assay [3], 4%. Moreover, the outcome in assay [5], in assay [6], in assay [7] and in assay [8] was inactive.
In the case of `N=C(N)c1ccc(C(=O)Nc2cccc(C(=N)N)c2)cc1`, the growth inhibition was 82% (active) in assay [1] and 88% (active) in assay [4]. Further, the results for the inhibition in assay [2] and in assay [3] were 13% and -2%, respectively. The outcome in assay [5], in assay [6], in assay [7] and in assay [8] was inactive.
Take `N#Cc1cccc(C(=O)Nc2cccc(-c3cccc(CN4CCNCC4)c3)c2)c1`: the growth inhibition in assay [1] was 10%; in assay [4], 89% (active). Further, the inhibition in assay [2] is 37%; in assay [3] it was -3%. Also, the result in assay [5], in assay [6], in assay [7] and in assay [8] was inactive.
